# According to the supplement of paper PMC9446081:
# In all, about 39,000 compounds went through this assay and about 220 (0.56%) showed activity. The entries come from a sample that favours actives as a whole. A number with no mark means an inactive call.
# System: Escherichia coli K-12 BW25113
# Assay: relative growth (OD600 normalised to plate interquartile mean) (fraction); higher = less growth inhibition, active = 0.2 or less
# Conditions: 50 µM; LB; incubation time: overnight (16-24 h)
# 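Further: Wild-type cells incubated without shaking, value is the mean of two biological replicates.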
row,SMILES,relative growth
1,COc1ccc(NC(=O)Nc2ccc3c(c2)C(=O)N([C@H](C)CO)C[C@@H](C)[C@@H](CN(C)CC2CCCCC2)OCCCC[C@@H](C)O3)cc1,0.984
2,CN(C)C(=O)C[C@H]1C=C[C@H](NC(=O)C2CCOCC2)[C@H](CO)O1,1.01
3,C[C@@H]1CN([C@H](C)CO)C(=O)Cc2cc(NC(=O)Nc3ccc4c(c3)OCO4)ccc2O[C@@H]1CN(C)Cc1ccc(C(F)(F)F)cc1,1.02
4,CN1CCN(c2c(F)cc3c(=O)c(C(=O)O)cn(CCF)c3c2F)CC1,0.0442 (active)
5,Cc1noc(C)c1NC(=O)Nc1cccc2c1O[C@H](CN(C)Cc1ccc(Oc3ccccc3)cc1)[C@H](C)CN([C@H](C)CO)C2=O,0.982
6,CC(C)CC#Cc1ccc2c(c1)O[C@H](CN(C)C(=O)NC1CCCC1)[C@H](C)CN([C@@H](C)CO)S2(=O)=O,0.997
7,CN(c1ccc(N)cc1[N+](=O)[O-])S(C)(=O)=O,1.02
8,CON=C(C(=O)NC1C(=O)N2C(C(=O)[O-])=C(COC(N)=O)CSC12)c1ccco1.[Na+] (configuration not stated),0.0464 (active)
9,COc1ccc(NC(=O)N(C)C[C@H]2Oc3c(NS(=O)(=O)c4c(C)noc4C)cccc3C(=O)N([C@H](C)CO)C[C@H]2C)cc1,0.994
10,CC1(C)SC2C(NC(=O)C(NC(=O)N3CCNC3=O)c3ccccc3)C(=O)N2C1C(=O)[O-].[Na+] (configuration not stated),0.263
11,C[C@@H]1CN([C@H](C)CO)C(=O)c2cccc(NS(=O)(=O)c3ccc(Cl)cc3)c2O[C@H]1CN(C)C(=O)Nc1cccc2ccccc12,1.02
12,C[C@@H]1CN([C@@H](C)CO)C(=O)CCCn2nncc2CO[C@@H]1CN(C)C(=O)c1ccc(N2CCN(C)CC2)cc1,0.987
13,C[C@@H]1CCCCO[C@H](CN(C)S(=O)(=O)c2ccccc2)[C@H](C)CN([C@@H](C)CO)C(=O)c2cc(NC(=O)Nc3ccc(C(F)(F)F)cc3)ccc2O1,1
14,CCCN(C)C[C@@H]1OCCCC[C@@H](C)Oc2ccc(NC(=O)Nc3ccccc3)cc2C(=O)N([C@H](C)CO)C[C@@H]1C,1.01
15,COc1oc(C(=O)NC2CCCCC2)c(-c2ccc(Cl)cc2)c1S(=O)(=O)c1cccc(Cl)c1,0.914
16,C[C@H](CO)N1C[C@H](C)[C@H](CN(C)S(=O)(=O)c2ccc(Cl)cc2)Oc2ccc(NC(=O)CCCN(C)C)cc2C1=O,0.989
17,COc1ccc(S(=O)(=O)N(C)C[C@@H]2OCCCC[C@@H](C)Oc3ccc(NC(=O)Nc4cccc5ccccc45)cc3C(=O)N([C@H](C)CO)C[C@@H]2C)cc1,1.03
18,Cc1ccc(S(=O)(=O)N(C)C[C@@H]2Oc3ccc(NS(=O)(=O)c4cccs4)cc3CC(=O)N([C@H](C)CO)C[C@H]2C)cc1,1
19,CN(C)[C@@H]1C(=O)[C@@H](C(N)=O)C(=O)[C@@]2(O)C(=O)[C@H]3C(=O)c4c(O)ccc(Cl)c4[C@@H](O)[C@H]3C[C@@H]12,0.0324 (active)
20,Cl.Cl.N=C(NCCCCCCNC(=N)NC(=N)Nc1ccc(Cl)cc1)NC(=N)Nc1ccc(Cl)cc1,0.0423 (active)
21,C[C@H](CO)N1C[C@H](C)[C@H](CN(C)C(=O)Nc2ccc(F)cc2)Oc2ncc(Br)cc2C1=O,0.974

row,SMILES,relative growth
1,COC1(NC(=O)CSCC#N)C(=O)N2C(C(=O)[O-])=C(CSc3nnnn3C)CSC21.[Na+] (configuration not stated),0.0458 (active)
2,CO[C@H]1C[C@@H]2CC[C@@H](C)[C@@](O)(O2)C(=O)C(=O)N2CCCC[C@H]2C(=O)O[C@H]([C@H](C)C[C@@H]2CC[C@@H](OP(C)(C)=O)[C@H](OC)C2)CC(=O)[C@H](C)/C=C(\C)[C@@H](O)[C@@H](OC)C(=O)[C@H](C)C[C@H](C)/C=C/C=C\C=C\1C,0.837
3,CC(=O)OCC1=C(C(=O)[O-])N2C(=O)C(NC(=O)CSc3ccncc3)C2SC1.[Na+] (configuration not stated),0.797
4,C[C@H]1CCCCO[C@H](CN(C)C(=O)Nc2ccccc2)[C@@H](C)CN([C@@H](C)CO)C(=O)c2cc(NS(=O)(=O)c3cccs3)ccc2O1,1.02
5,Nc1ncn([C@@H]2C[C@H](O)[C@@H](CO)O2)c(=O)n1,0.907
6,COc1ccc(C(=O)Nc2ccc3c(c2)C(=O)N(C)[C@@H]2CC[C@@H](CC(=O)NCC4CC4)O[C@H]2CO3)cc1,0.96
7,O=C(NO)c1ccc(C(=O)N/N=C/[C@H](O)[C@@H](O)[C@H](O[C@@H]2O[C@H](CO)[C@H](O)[C@H](O)[C@H]2O)[C@H](O)CO)cc1,0.996
8,Cn1nc(-c2ccccn2)nc2c(=O)n(C)c(=O)nc1-2,0.933
9,C[C@@H]1CN([C@H](C)CO)C(=O)c2cc(NC(=O)Nc3cccc4ccccc34)ccc2O[C@@H]1CN(C)C(=O)NC1CCCCC1,1
10,O=C(Nc1cc(Cl)cc(Cl)c1O)c1c(O)c(Cl)cc(Cl)c1Cl,0.565
11,CN[C@@H]1[C@@H](O[C@H]2O[C@H](CO)[C@@H](N)[C@H](O)[C@H]2O)O[C@H]2C[C@@H](N)[C@H](O[C@H]3[C@H](O)[C@@H](O)[C@H](N)C[C@@H]3N)O[C@@H]2[C@@H]1O,0.978
12,CO[C@@H]1CN(C)C(=O)c2ccc(NS(C)(=O)=O)cc2OC[C@H](C)N(S(C)(=O)=O)C[C@H]1C,0.991
13,CC(C)CC#Cc1cnc2c(c1)C(=O)N([C@@H](C)CO)C[C@@H](C)[C@@H](CN(C)C(=O)CCN1CCCCC1)O2,0.965
14,C[C@H](CO)N1C[C@H](C)[C@H](CN(C)Cc2ccc(-c3ccccc3)cc2)Oc2c(NC(=O)c3nc4ccccc4s3)cccc2C1=O,1.01
15,CCCCCOc1ccc(-c2cc(-c3ccc(C(=O)N[C@H]4C[C@@H](O)[C@@H](O)NC(=O)[C@H]5[C@@H](O)[C@@H](C)CN5C(=O)[C@H]([C@@H](O)CC(N)=O)NC(=O)[C@H]([C@@H](O)[C@@H](O)c5ccc(O)c(OS(=O)(=O)O)c5)NC(=O)[C@H]5C[C@@H](O)CN5C(=O)[C@H]([C@@H](C)O)NC4=O)cc3)no2)cc1,0.952
16,C[C@@H](O)c1cccc(C(F)(F)F)c1,0.986
17,Cc1noc(C)c1S(=O)(=O)Nc1ccc2c(c1)C(=O)N([C@H](C)CO)C[C@@H](C)[C@@H](CN(C)S(=O)(=O)c1cccs1)O2,0.998
18,C=C1c2cccc(O)c2C(=O)C2=C(O)C3(O)C(=O)C(C(N)=O)=C(O)C(N(C)C)C3C(O)C12.Cl (configuration not stated),0.0546 (active)
19,CN1CCN(c2c(F)cc3c(=O)c(C(=O)O)cn4c3c2SCC4)CC1,0.0436 (active)
20,N[C@@H]1CC[C@@H](c2ccc(Cl)c(Cl)c2)c2ccccc21,0.0794 (active)
21,NCC[C@@H]1CC[C@H](NC(=O)C2CC2)[C@H](CO)O1,0.995

row,SMILES,relative growth
1,C[C@@H]1CN([C@H](C)CO)C(=O)c2cc(NC(=O)Nc3ccc(F)cc3)ccc2O[C@@H]1CN(C)S(=O)(=O)c1cn(C)cn1,1.01
2,O=c1[nH]cc(N2CCCCC2)c(=O)[nH]1,1
3,COc1ccccc1-c1cnc2c(c1)C(=O)N([C@@H](C)CO)C[C@@H](C)[C@H](CN(C)C(=O)c1cccnc1)O2,1.02
4,CN(C)CCOC(c1ccccc1)c1ccccc1.Cl,1.12
5,Cc1noc(C)c1NC(=O)N(C)C[C@H]1OCCCC[C@H](C)Oc2ccc(NC(=O)c3ccccc3)cc2C(=O)N([C@@H](C)CO)C[C@H]1C,0.98
6,COc1ccc(NC(=O)Nc2ccc3c(c2)C(=O)N([C@@H](C)CO)C[C@H](C)[C@H](CN(C)S(C)(=O)=O)O3)cc1,0.991
7,CS(=O)(=O)NC[C@@H]1OC[C@@H]2CCN(C(=O)c3ccnnc3)C[C@@H]21,1.02
8,CO[C@@H]1CN(C)C(=O)c2cc(NS(=O)(=O)CC(F)(F)F)ccc2OC[C@@H](C)N(C(=O)c2ccc3c(c2)OCO3)C[C@H]1C,0.937
9,CN[C@H]1CC[C@@H](c2ccc(Cl)c(Cl)c2)c2ccccc21,0.868
10,C[C@@H]1CCCCO[C@@H](CN(C)C(=O)C2CCCCC2)[C@@H](C)CN([C@H](C)CO)C(=O)c2cc(NC(=O)CCC(F)(F)F)ccc2O1,0.92
11,CC(=O)O.N=C(N)NN=Cc1c(Cl)cccc1Cl,0.885
12,C[C@@H]1CCCCO[C@@H](CN(C)S(=O)(=O)c2ccccc2)[C@@H](C)CN([C@H](C)CO)C(=O)c2cc(NC(=O)C3CCCCC3)ccc2O1,1.01
13,CC(C)(C)[S@](=O)N1Cc2cc(C(=O)N3CCCCC3)nc(-c3cccc(-c4ccc(C#N)cc4)c3)c2[C@@H]1CCO,1
14,NS(=O)(=O)c1ccc(O)c([N+](=O)[O-])c1,0.992
15,C[C@@H]1CN([C@@H](C)CO)C(=O)c2cc(-c3cccc(C(=O)N(C)C)c3)cnc2O[C@H]1CN(C)S(=O)(=O)c1ccccc1,1.01
16,O=c1[nH]c(=O)n([C@H]2C[C@H](O)[C@@H](CO)O2)cc1Br,0.944
17,CCS(=O)(=O)Nc1ccc2c(c1)C(=O)N(C)[C@@H]1CC[C@@H](CC(=O)NCc3ccc(OC)cc3)O[C@@H]1CO2,1.01
18,C[C@H](CO)N1C[C@H](C)[C@@H](CN(C)Cc2ccc3c(c2)OCO3)Oc2ccc(NC(=O)CCCN(C)C)cc2CC1=O,0.975
19,C[C@@H]1CN([C@H](C)CO)C(=O)c2cccc(NC(=O)C3CC3)c2O[C@@H]1CN(C)S(=O)(=O)c1ccccc1,1.01
20,CCOC(=O)c1c(C)cc(O)c(C=O)c1O,0.0424 (active)
